# From PubChem BioAssay (NCATS)
# “And” between values parts separate entries of the source, which are not always exact repeats. Identical values can stand only once. Results filed as inconclusive are left out. The source holds several records for some structures; these can differ, active in one and inactive in another. The source made the active and inactive calls. Unless noted, the call rests on the fitted dose curve; in most records, active means well fitted curve in the direction sought with a large enough effect; inconclusive means small, poorly fitted or top-dose-only effect, or another doubt; inactive means no such curve, though single readings can be large; an effect the other way counts as inactive or inconclusive.
# What was measured:
# [1] = Primary qHTS for inhibitors of nuclear receptor binding SET domain protein 2 (NSD2) in an isogenic RCH-ACV NSD2 p.E1099K mutant (9B) (AID 1645876); conditions: RCH-ACV NSD2 E1099K (9B) viability, CellTiter-Glo, 72 h; series mostly up to 44.9 µM; further: nearly all actives have a fitted effect of over 70% in size; on activity change, negative = viability loss: on the % scale 0 is the no-effect control and ±100 the full control effect
# [2] = Primary qHTS for inhibitors of nuclear receptor binding SET domain protein 2 (NSD2) in an RCH-ACV wild type WT cells (2C) (AID 1645877); conditions: RCH-ACV (leukaemia line) NSD2 WT (2C) viability, CellTiter-Glo, 72 h; series mostly up to 44.9 µM; further: nearly all actives have a fitted effect of over 70% in size; on activity change, negative = cell killing: on the % scale 0 is the no-effect control and ±100 the full control effect
# [3] = target: Cytochrome P450 2C9 (Homo sapiens) (UniProt P11712); test: Cytochrome P450 family 2 subfamily C member 9 (CYP2C9) small molecule antagonists: luciferase biochemical (cell-free) qHTS assay (AID 1645842; active means well fitted curve in the direction sought with a large enough effect in the repeat runs; an effect the other way counts as inactive or inconclusive; further: nearly all actives have a fitted effect of over 55% in size); conditions: P450-Glo CYP2C9 enzyme assay, luciferin luminescence; series mostly up to 57.4 µM
# In short: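 Luminescence, after 20 min with luciferin detection reagent, reflected CYP2C9 turnover during a 1 h NADPH-driven reaction at 37C. Enzyme-substrate mix contained 0.4% bovine serum albumin and was preincubated with compound 10 min at room temperature.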
# Potency means the concentration at half of the fitted maximal effect.
# Sequence of Cytochrome P450 2C9 (Homo sapiens) (P11712 whole entry, looked up): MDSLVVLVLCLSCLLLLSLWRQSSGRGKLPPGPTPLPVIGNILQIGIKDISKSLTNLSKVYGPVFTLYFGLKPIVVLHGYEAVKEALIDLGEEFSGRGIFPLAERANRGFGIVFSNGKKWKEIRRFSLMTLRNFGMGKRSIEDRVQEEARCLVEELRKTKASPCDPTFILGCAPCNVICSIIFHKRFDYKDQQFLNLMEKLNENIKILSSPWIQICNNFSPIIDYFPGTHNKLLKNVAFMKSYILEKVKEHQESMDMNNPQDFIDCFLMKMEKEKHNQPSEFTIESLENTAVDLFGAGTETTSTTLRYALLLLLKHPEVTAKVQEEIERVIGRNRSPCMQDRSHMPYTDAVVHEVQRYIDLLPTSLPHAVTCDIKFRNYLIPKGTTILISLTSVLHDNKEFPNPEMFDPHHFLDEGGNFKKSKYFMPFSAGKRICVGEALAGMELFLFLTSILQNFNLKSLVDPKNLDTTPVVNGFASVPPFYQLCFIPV
structure (smiles),measurement,setting,value
COc1ccc(-c2ccc3ncc4c(c3c2)n(-c2ccc(N3CCNCC3)c(C(F)(F)F)c2)c(=O)n4C)cn1,Potency,[1],5.2 nM (active) and 14.6 nM (active) and 13.2 nM (active)
same,Potency,[2],7.3 nM (active) and 14.6 nM (active) and 18.6 nM (active)
N#CC(c1ccc(Cl)cc1)c1c(Cl)cc(-n2ncc(=O)[nH]c2=O)cc1Cl (stereo not given),Potency,[3],19000 nM (active)
same,Potency,[2],inactive
CN1N=C(N)c2cn([C@@H]3O[C@H](COP(=O)(O)O)[C@@H](O)[C@@H]3O)c3ncnc1c23,Potency,[1],2.63 µM (active)
CC[C@H](C)n1cc(C)c2c(C(=O)NCc3c(C)cc(C)[nH]c3=O)cc(-c3ccc(N4CCNCC4)nc3)cc21,Potency,[1],18.6 µM (active)
same,Potency,[2],16.6 µM (active)
COc1ccc2nc3cc(Cl)ccc3c(Nc3cc(CN4CCCC4)c(O)c(CN4CCCC4)c3)c2n1,Potency,[1],2.95 µM (active)
same,Potency,[2],2.95 µM (active)
Cc1c(C(=O)Nc2ccc(N3C[C@@H](C)O[C@@H](C)C3)nc2)cccc1-c1ccc(OC(F)(F)F)cc1,Potency,[1],inactive
same,Potency,[2],inactive
C#CCN(C)CC1=Cc2ccccc2Oc2ccccc21,Potency,[1],inactive
same,Potency,[2],inactive
CN1CC(=O)NC1=NC(=O)Nc1cccc(Cl)c1,Potency,[1],inactive
same,Potency,[2],inactive
CO[C@@H]1C(N(C)C(=O)c2ccccc2)C[C@H]2O[C@]1(C)n1c3ccccc3c3c4c(c5c6ccccc6n2c5c31)C(=O)NC4=O (stereo not given in full),Potency,[1],1.66 µM (active)
same,Potency,[2],1.32 µM (active)
CN1CCN2c3ncccc3Cc3ccccc3C2C1 (stereo not given),Potency,[1],inactive
same,Potency,[2],inactive
N[C@@H](CC(=O)N1CCn2c(nnc2C(F)(F)F)C1)Cc1cc(F)c(F)cc1F,Potency,[1],inactive
same,Potency,[2],inactive
O=C1NC(=O)C(c2cnc3ccccn23)=C1c1cn2c3c(cccc13)CN(C(=O)N1CCOCC1)CC2,Potency,[1],0.0148 µM (active)
same,Potency,[2],0.0148 µM (active)
COc1cc2ncn(-c3cc(OCc4ccccc4S(C)(=O)=O)c(C#N)s3)c2cc1OC,Potency,[1],inactive
same,Potency,[2],inactive
CC(C)(F)C[C@H](N[C@@H](c1ccc(-c2ccc(S(C)(=O)=O)cc2)cc1)C(F)(F)F)C(=O)NC1(C#N)CC1,Potency,[1],inactive
same,Potency,[2],inactive
CN[C@@H]1CN(c2ccc3c(=O)c(C(=O)O)cn(-c4nccs4)c3n2)C[C@@H]1OC,Potency,[1],0.102 µM (active)
same,Potency,[2],0.0645 µM (active)
Nc1ncnc2c1ncn2[C@@H]1O[C@H](CO)[C@@H](O)[C@@H]1O,Potency,[1],16.6 µM (active)
same,Potency,[2],16.6 µM (active)
Cc1cccc(Nc2nc(N[C@@H]3CCCC[C@H]3N)ncc2C(N)=O)c1,Potency,[1],1.48 µM (active)
same,Potency,[2],1.48 µM (active)
OC(c1cc(C(F)(F)F)nc2c(C(F)(F)F)cccc12)C1CCCCN1 (stereo not given),Potency,[1],11.8 µM (active)
same,Potency,[2],13.2 µM (active)
CC[C@@H]([C@H](C)O)n1ncn(-c2ccc(N3CCN(c4ccc(OCC5CO[C@@](Cn6cncn6)(c6ccc(F)cc6F)C5)cc4)CC3)cc2)c1=O (stereo not given in full),Potency,[1],inactive
same,Potency,[2],inactive
OC1CCC(Nc2ncc3nc(Nc4c(F)cc(F)cc4F)n([C@@H]4CCOC4)c3n2)CC1 (stereo not given in full),Potency,[1],inactive
same,Potency,[2],inactive
Cc1cc2c(cc1C1(c3ccc(C(=O)O)cn3)CC1)C(C)(C)CCC2(C)C,Potency,[1],inactive
same,Potency,[2],inactive
Cc1cccc(-c2[nH]c(C(C)(C)C)nc2-c2ccc3c(c2)OCO3)n1,Potency,[1],4.61 µM (active) and 4.17 µM (active)
same,Potency,[2],4.11 µM (active) and 4.17 µM (active)
NC[C@H]1O[C@H](O[C@@H]2[C@@H](O)[C@@H](O[C@H]3O[C@H](CO)[C@@H](O)[C@H](N)[C@@H]3O)[C@H](N)C[C@@H]2N)[C@H](O)[C@@H](O)[C@H]1O,Potency,[1],inactive
same,Potency,[2],inactive
CC(C)[C@H](O)C(=O)N[C@@H](C)C(=O)N[C@@H]1C(=O)N(C)CCc2ccccc21,Potency,[1],inactive
same,Potency,[2],inactive
O=C(O)CCNc1cc(N2CCc3ccccc3CC2)nc(-c2ccccn2)n1,Potency,[1],inactive
same,Potency,[2],inactive
O=C(Nc1ncc(SCCN2CCCC2)s1)[C@]1(c2ccc(S(=O)(=O)C3CC3)cc2)C[C@@H]1C1CCCCC1,Potency,[1],20.6 µM (active)
same,Potency,[2],14.6 µM (active)
CCC[C@H](N[C@@H](C)C(=O)N1[C@@H]2CCCC[C@H]2C[C@H]1C(=O)O)C(=O)OCC,Potency,[1],inactive
same,Potency,[2],inactive
NC1(C(=O)N[C@@H](CCO)c2ccc(Cl)cc2)CCN(c2ncnc3[nH]ccc23)CC1,Potency,[1],0.817 µM (active)
same,Potency,[2],2.35 µM (active)
CN1c2ccccc2C(=O)N2CCc3c([nH]c4ccccc34)C21 (stereo not given),Potency,[1],2.09 µM (active)
same,Potency,[2],1.32 µM (active)
NCC1CCC(C(=O)O)CC1 (stereo not given),Potency,[1],inactive
same,Potency,[2],inactive
COc1ccc2c(c1)c(C1=C(c3c[nH]c4ccccc34)C(=O)NC1=O)cn2CCCN(C)C,Potency,[1],7.42 µM (active)
same,Potency,[2],6.61 µM (active)
Cc1ccc(S(=O)(=O)OCC(=O)Nc2ccc(C(=O)O)c(O)c2)cc1,Potency,[1],inactive
same,Potency,[2],inactive
CS(=O)(=O)c1ccc(C2=C(c3ccccc3)C(=O)OC2)cc1,Potency,[1],inactive
same,Potency,[2],inactive
CC(C)Oc1cc(Nc2nc(N[C@@H](C)c3ccc(F)cn3)ncc2Cl)[nH]n1,Potency,[1],7.42 µM (active) and 8.2 µM (active)
same,Potency,[2],9.34 µM (active) and 6.51 µM (active)
O=C1C(c2c(O)[nH]c3ccccc23)=Nc2ccccc21,Potency,[1],8.93 µM (active) and inactive
same,Potency,[2],2.24 µM (active) and inactive
Cc1ccc(S(=O)(=O)Nc2nc3ccccc3nc2Nc2ccc3nsnc3c2)cc1,Potency,[1],inactive
same,Potency,[2],14.6 µM (active) and inactive
CCN(CC)CCCCNc1nc2cc(Cl)c(Cl)cc2nc1-c1ccc(-c2cccs2)s1,Potency,[1],7.42 µM (active)
same,Potency,[2],7.42 µM (active)
CC1(COc2ccc3c(c2)ncn3-c2ccc3cccc(N4CCC(N)CC4)c3n2)COC1,Potency,[1],1.83 µM (active) and 1.32 µM (active)
same,Potency,[2],2.05 µM (active) and 1.86 µM (active)
N#CC1(c2cccc(C(=O)Nc3cc(Oc4ccc5nc(NC(=O)C6CC6)sc5n4)ccc3F)c2Cl)CC1,Potency,[1],1.83 µM (active) and inactive
same,Potency,[2],3.65 µM (active) and inactive
COc1cc([C@@H]2c3cc4c(cc3[C@@H](O[C@@H]3O[C@@H]5CO[C@@H](C)O[C@@H]5[C@H](O)[C@@H]3O)[C@H]3COC(=O)[C@H]23)OCO4)cc(OC)c1O,Potency,[1],0.263 µM (active)
same,Potency,[2],0.235 µM (active)
CN(C)CC[C@H](CSc1ccccc1)Nc1ccc(S(=O)(=O)NC(=O)c2ccc(N3CCN(Cc4ccccc4-c4ccc(Cl)cc4)CC3)cc2)cc1[N+](=O)[O-],Potency,[1],4.17 µM (active)
same,Potency,[2],2.63 µM (active)
CC[C@H](C=C[C@@H](C)[C@H]1CC[C@H]2[C@@H]3CC=C4C[C@@H](O)CC[C@]4(C)[C@@H]3CC[C@]12C)C(C)C,Potency,[1],inactive
same,Potency,[2],inactive
CN[C@@H](C)[C@H]1[C@H](O)C[C@@]2(C)[C@@H]3CC[C@H]4C(C)(C)[C@@H](NC)CC[C@@]45C[C@@]35CC[C@]12C,"activity change, negative = viability loss",[1],5.77% [at 9.23 µM] (inactive)
same,"activity change, negative = cell killing",[2],-13.6% [at 9.23 µM] (inactive)
Cc1ccc(C(=O)N(CCCN)[C@@H](c2oc3cc(Cl)ccc3c(=O)c2Cc2ccccc2)C(C)C)cc1,Potency,[1],0.0332 µM (active)
same,Potency,[2],0.0263 µM (active)
CN(C)CCN(C)C(=O)c1ccc(NC(=O)Nc2ccc(-c3nc(N4CCOCC4)c4ccn(CC(F)(F)F)c4n3)cc2)cc1,Potency,[1],0.0209 µM (active)
same,Potency,[2],0.0186 µM (active)
O=[N+]([O-])c1ccc(Nc2ccccc2-c2ccccc2)c2nonc12,Potency,[1],20.9 µM (active)
same,Potency,[2],20.9 µM (active)
NC(=O)c1noc([C@H](CCCC2CCCCC2)CC(=O)NO)n1,Potency,[1],1.86 µM (active)
same,Potency,[2],1.66 µM (active)
O=C1CN2Cc3c(ccc(Cl)c3Cl)N=C2N1,Potency,[1],inactive
same,Potency,[2],inactive
COc1c(C)cnc(Cn2cnc3c(Cl)nc(N)nc32)c1C,Potency,[1],0.235 µM (active)
same,Potency,[2],0.263 µM (active)
CC(=O)NCCC(=O)N[C@@H](CCC(N)=O)C(=O)N[C@@H](CO)C(=O)N[C@@H](CCC(N)=O)C(=O)N[C@@H](CCC(N)=O)C(=O)N[C@H](C(=O)N[C@@H](Cc1ccccc1)C(=O)N[C@]1(C)CCCCCCC=CCCC[C@@](C)(C(=O)N[C@@H](CCC(N)=O)C(=O)N[C@@H](CC(N)=O)C(N)=O)NC(=O)[C@H](CC(C)C)NC(=O)[C@H](CC(C)C)NC(=O)[C@@H](CCCNC(=N)N)NC(=O)[C@H](Cc2c[nH]c3ccccc23)NC(=O)[C@H](CC(C)C)NC(=O)[C@H](CC(N)=O)NC1=O)[C@H](C)O,Potency,[1],inactive
same,Potency,[2],inactive
COC(=O)[C@H](c1ccccc1Cl)N1CCc2sccc2C1,Potency,[1],inactive
same,Potency,[2],inactive
CN(C(Cc1ccc(OS(=O)(=O)c2cccc3cnccc23)cc1)C(=O)N1CCN(c2ccccc2)CC1)S(=O)(=O)c1cccc2cnccc12 (stereo not given),Potency,[1],7.31 µM (active)
same,Potency,[2],6.51 µM (active)
N#Cc1c(N(CC(=O)O)CC(=O)O)sc(C(=O)O)c1CC(=O)O,Potency,[1],inactive
same,Potency,[2],inactive
